Results filed as inconclusive are left out. Activity calls are given as the source filed them. Calls come from the whole dose curve; as a rule, active = well fitted curve in the direction sought with a large enough effect; inconclusive = small, poorly fitted or top-dose-only effect, or another doubt; inactive = no such curve, though single readings can be large; an effect the other way counts as inactive or inconclusive.
assay: Quantitative High-Throughput drug screen in 47 multiple myeloma cell lines against the NCATS MIPE library collection: MMM1_PLB cell viability assay (AID 1918976); settings: MMM1 myeloma cells viability, CellTiter-Glo, 48 h; series mostly up to 45.8 µM; viability (% of control): at the top concentration; note: nearly all actives have a fitted effect of over 35% in size
Procedure, shortened: (§1)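 500 cells/well per myeloma line exposed to pinned MIPE 4.0 compounds for 48 h at 37 °C, 5% CO2. Viability read as ATP by CellTiter-Glo luminescence, normalised to DMSO-only (100%) and media-only (0%) wells.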
Potency is the fitted concentration of half-maximal effect.

SMILES	Potency
COc1cc(C(C)=O)ccc1OCCCN1CCC(c2noc3cc(F)ccc23)CC1	18.7 µM (active)
Nc1cccc2c1CN(C1CCC(=O)NC1=O)C2=O (configuration not stated)	0.429 µM (active)
CCN(CC)C(=S)SSC(=S)N(CC)CC	0.0187 µM (active)
CC(=O)O[C@H]1C(=O)[C@@]2(C)C([C@H](OC(=O)c3ccccc3)[C@]3(O)C[C@H](OC(=O)[C@H](O)[C@@H](NC(=O)c4ccccc4)c4ccccc4)C(C)=C1C3(C)C)[C@]1(OC(C)=O)CO[C@@H]1C[C@@H]2O (some centres not stated)	14.8 µM (active)
CN(C)[C@@H](CCOc1cccc2ccccc12)c1ccccc1	20.9 µM (active)
C[C@H](Cc1ccc(O)c(O)c1)[C@@H](C)Cc1ccc(O)c(O)c1	6.62 µM (active)
COc1cc(Nc2c(C#N)cnc3cc(OCCCN4CCN(C)CC4)c(OC)cc23)c(Cl)cc1Cl	20.9 µM (active)
O=c1oc2cc(O)ccc2s1	16.6 µM (active)
CC(C)c1ccc2c(c1)c(SC(C)(C)C)c(CC(C)(C)C(=O)O)n2Cc1ccc(Cl)cc1	2.64 µM (active)
CC(=O)N1CCN(c2ccc(OC[C@H]3CO[C@](Cn4ccnc4)(c4ccc(Cl)cc4Cl)O3)cc2)CC1	23.5 µM (active)
CC(C)C[C@H](NC(=O)[C@H](Cc1ccccc1)NC(=O)c1cnccn1)B(O)O	0.469 µM (active)
Nc1nc(Cl)nc2c1ncn2[C@H]1C[C@H](O)[C@@H](CO)O1	4.69 µM (active)
O=C1CCc2ccc(OCCCCN3CCN(c4cccc(Cl)c4Cl)CC3)cc2N1	20.9 µM (active)

assay: Quantitative High-Throughput drug screen in 47 multiple myeloma cell lines against the NCATS MIPE library collection: MOLP8_DSMZ cell viability assay (AID 1918977); settings: MOLP8 myeloma viability, CellTiter-Glo ATP luminescence, 48 h; series mostly up to 45.8 µM; viability (% of control): at the top concentration; note: nearly all actives have a fitted effect of over 45% in size
Procedure, shortened: as §1

SMILES	viability (% of control)	Potency
Nc1cccc2c1CN(C1CCC(=O)NC1=O)C2=O (configuration not stated)	99.7% [at 92.2 µM] (inactive)	–
CC(C)[N+]1(C)[C@@H]2CC[C@H]1CC(OC(=O)C(CO)c1ccccc1)C2 (some centres not stated)	126% (inactive)	–
CC1=C(C(=O)O)N2C(=O)[C@@H](NC(=O)[C@H](N)C3=CCC=CC3)[C@H]2SC1	95.1% (inactive)	–
CC1Cc2ccccc2N1NC(=O)c1ccc(Cl)c(S(N)(=O)=O)c1 (configuration not stated)	107% (inactive)	–
CCN(CC)C(=S)SSC(=S)N(CC)CC	–	0.0093 µM (active)
CN(C)C(=O)COC(=O)Cc1ccc(OC(=O)c2ccc(N=C(N)N)cc2)cc1	99.2% (inactive)	–
C[C@H](Cc1ccc(O)c(O)c1)[C@@H](C)Cc1ccc(O)c(O)c1	–	5.26 µM (active)
CN1CCC(=C2c3ccccc3CCc3sccc32)CC1	94.3% (inactive)	–
O=C1c2c(O)cc(O)cc2OC(c2ccc(O)c(O)c2)C1O (configuration not stated)	97.8% (inactive)	–
CC(C)C[C@H](NC(=O)[C@H](Cc1ccccc1)NC(=O)c1cnccn1)B(O)O	–	0.0093 µM (active)
Nc1nc(Cl)nc2c1ncn2[C@H]1C[C@H](O)[C@@H](CO)O1	–	0.0833 µM (active)
Cc1c(OCC(F)(F)F)ccnc1CS(=O)c1nc2ccccc2[nH]1 (configuration not stated)	111% (inactive)	–
Cc1ccc(NC(=O)c2ccc(CN3CCN(C)CC3)cc2)cc1Nc1nccc(-c2cccnc2)n1	81.9% (inactive)	–
C=C(c1ccc(C(=O)O)cc1)c1cc2c(cc1C)C(C)(C)CCC2(C)C	117% (inactive)	–

assay: Quantitative High-Throughput drug screen in 47 multiple myeloma cell lines against the NCATS MIPE library collection: NCIH929_DSMZ cell viability assay (AID 1918978); settings: NCI-H929 myeloma viability, CellTiter-Glo ATP, 48 h; series mostly up to 45.8 µM; viability, % of control: at the top concentration; note: nearly all actives have a fitted effect of over 35% in size
Procedure, shortened: as §1

SMILES	Potency	viability, % of control
COc1cc(C(C)=O)ccc1OCCCN1CCC(c2noc3cc(F)ccc23)CC1	18.7 µM (active)	–
CC1=C(C(=O)O)N2C(=O)[C@@H](NC(=O)[C@H](N)C3=CCC=CC3)[C@H]2SC1	–	98.7% (inactive)
CN(C)CCc1c[nH]c2ccc(Cn3cncn3)cc12	–	119% (inactive)
CCc1nc(N)nc(N)c1-c1ccc(Cl)cc1	–	79.7% (inactive)
CC1Cc2ccccc2N1NC(=O)c1ccc(Cl)c(S(N)(=O)=O)c1 (configuration not stated)	–	92.2% (inactive)
CCN(CC)CCOc1ccc(Cc2ccccc2)cc1	–	103% (inactive)
COc1cc2nc(N3CCN(C(=O)C4CCCO4)CC3)nc(N)c2cc1OC (configuration not stated)	–	116% (inactive)
Cc1cccc(C#Cc2ccccc2)n1	20.9 µM (active)	–
CC(=O)O[C@H]1C(=O)[C@@]2(C)C([C@H](OC(=O)c3ccccc3)[C@]3(O)C[C@H](OC(=O)[C@H](O)[C@@H](NC(=O)c4ccccc4)c4ccccc4)C(C)=C1C3(C)C)[C@]1(OC(C)=O)CO[C@@H]1C[C@@H]2O (some centres not stated)	–	80.1% (inactive)
CC1=C(C)C(=O)C(C(CCCCCC(=O)O)c2ccccc2)=C(C)C1=O (configuration not stated)	–	87.2% (inactive)
NS(=O)(=O)c1cc(C(=O)O)c(NCc2ccco2)cc1Cl	–	89.9% (inactive)
CN(C)[C@@H](CCOc1cccc2ccccc12)c1ccccc1	20.9 µM (active)	–
CCCS(=O)c1ccc2nc(NC(=O)OC)[nH]c2c1 (configuration not stated)	–	87.7% (inactive)
C[C@H](Cc1ccc(O)c(O)c1)[C@@H](C)Cc1ccc(O)c(O)c1	9.35 µM (active)	–
CN1CCC(=C2c3ccccc3CCc3sccc32)CC1	–	88% (inactive)
COc1cc(Nc2c(C#N)cnc3cc(OCCCN4CCN(C)CC4)c(OC)cc23)c(Cl)cc1Cl	3.72 µM (active)	–
NC(=NCc1ccccc1)NC(=O)c1nc(Cl)c(N)nc1N	1.32 µM (active)	–
O=c1oc2cc(O)ccc2s1	–	108% (inactive)
O=C1c2c(O)cc(O)cc2OC(c2ccc(O)c(O)c2)C1O (configuration not stated)	–	119% (inactive)
Cc1cc2cc3c(C)cc(=O)oc3c(C)c2o1	8.33 µM (active)	–
Cc1ccc(C)c(OCCCC(C)(C)C(=O)O)c1	23.5 µM (active)	–
CC(C)c1ccc2c(c1)c(SC(C)(C)C)c(CC(C)(C)C(=O)O)n2Cc1ccc(Cl)cc1	26.4 µM (active)	–
CC(=O)N1CCN(c2ccc(OC[C@H]3CO[C@](Cn4ccnc4)(c4ccc(Cl)cc4Cl)O3)cc2)CC1	9.35 µM (active)	–
Nc1nc(Cl)nc2c1ncn2[C@H]1C[C@H](O)[C@@H](CO)O1	0.59 µM (active)	–
CCN(CCO)CCCC(C)Nc1ccnc2cc(Cl)ccc12 (configuration not stated)	–	114% (inactive)

Reference: PubChem BioAssay (NCATS)
